Our source for the binding signal values is PMC7862700, “An all-to-all approach to the identification of sequence-specific readers for epigenetic DNA modifications on cytosine”.

Common to all, as to experiment: DAPPL (digital affinity profiling via proximity ligation, sequencing); 10 mM Tris-HCl pH 7.5, 50 mM NaCl, 1 mM DTT, 4% glycerol, room temperature, 30 min; GST-TFs on glutathione beads, 16-mer random dsDNA library, 0.1% formaldehyde crosslink after washing; high values mean tight binding
Experiment [1] has as its target T1, FLI1 (Homo sapiens, UniProt Q01543 1-452).
T1 sequence: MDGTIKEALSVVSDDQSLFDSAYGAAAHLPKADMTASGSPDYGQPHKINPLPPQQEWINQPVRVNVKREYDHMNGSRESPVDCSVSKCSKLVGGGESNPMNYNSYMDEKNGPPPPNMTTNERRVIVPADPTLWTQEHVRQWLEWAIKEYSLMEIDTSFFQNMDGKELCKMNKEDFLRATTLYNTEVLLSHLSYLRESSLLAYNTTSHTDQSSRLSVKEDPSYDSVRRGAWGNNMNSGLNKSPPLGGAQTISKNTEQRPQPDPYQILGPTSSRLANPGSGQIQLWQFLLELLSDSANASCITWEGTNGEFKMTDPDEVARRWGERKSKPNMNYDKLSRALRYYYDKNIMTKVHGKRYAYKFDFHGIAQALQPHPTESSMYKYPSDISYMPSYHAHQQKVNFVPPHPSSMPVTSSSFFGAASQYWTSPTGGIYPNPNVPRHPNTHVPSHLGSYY
As to conditions: protein: recombinant; tags: N-terminal GST; dsDNA, one strand shown. The gist of the method: (§1)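 Each value of binding signal is a hexamer's read frequency for a factor divided by the same hexamer's frequency in the tag-only sample. Barcoded, bead-captured GST fusions of human transcription factors made in yeast were pooled with that sample and incubated with 200 nmole of a random double-stranded 16-mer DNA library in Tris/NaCl/DTT/glycerol buffer at room temperature for 30 min. Washing, 0.1% formaldehyde crosslinking, proximity ligation, PCR and Illumina NextSeq500 sequencing followed.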

The target of experiment [2] is T2, ELK1 (Homo sapiens, UniProt P19419 1-428).
T2 sequence: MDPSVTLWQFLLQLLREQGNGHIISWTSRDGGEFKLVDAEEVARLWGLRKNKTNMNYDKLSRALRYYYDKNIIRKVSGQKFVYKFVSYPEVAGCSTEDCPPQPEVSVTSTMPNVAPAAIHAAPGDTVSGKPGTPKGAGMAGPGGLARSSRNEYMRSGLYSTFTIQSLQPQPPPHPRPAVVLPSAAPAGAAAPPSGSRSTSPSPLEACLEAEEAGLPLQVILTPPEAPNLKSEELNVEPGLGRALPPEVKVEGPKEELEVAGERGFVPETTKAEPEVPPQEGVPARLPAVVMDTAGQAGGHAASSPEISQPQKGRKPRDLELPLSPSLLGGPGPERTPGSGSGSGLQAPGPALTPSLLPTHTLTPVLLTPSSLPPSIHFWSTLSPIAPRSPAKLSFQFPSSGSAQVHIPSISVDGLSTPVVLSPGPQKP
To be noted: protein: recombinant; tags: N-terminal GST; dsDNA, one strand shown. In short, it runs like this: as §1

The target of experiment [3] is T3, GABPA (Homo sapiens, UniProt Q06546 1-454).
T3 sequence: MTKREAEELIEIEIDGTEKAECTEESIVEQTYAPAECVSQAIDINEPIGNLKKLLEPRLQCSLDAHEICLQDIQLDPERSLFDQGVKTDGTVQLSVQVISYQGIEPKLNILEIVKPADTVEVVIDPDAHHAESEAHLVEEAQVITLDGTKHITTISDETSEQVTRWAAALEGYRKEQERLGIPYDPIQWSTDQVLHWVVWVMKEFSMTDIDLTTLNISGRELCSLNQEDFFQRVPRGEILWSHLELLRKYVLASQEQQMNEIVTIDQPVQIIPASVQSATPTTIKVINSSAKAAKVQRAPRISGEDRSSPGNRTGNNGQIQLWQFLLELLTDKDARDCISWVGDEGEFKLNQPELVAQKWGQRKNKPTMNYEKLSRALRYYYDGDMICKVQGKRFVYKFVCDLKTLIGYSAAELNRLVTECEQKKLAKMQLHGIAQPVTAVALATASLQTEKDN
As to conditions: protein: recombinant; tags: N-terminal GST; dsDNA, one strand shown. In short, it runs like this:
as §1

Experiment [4] deals with T4, ERG (Homo sapiens, UniProt P11308 1-479).
T4 sequence: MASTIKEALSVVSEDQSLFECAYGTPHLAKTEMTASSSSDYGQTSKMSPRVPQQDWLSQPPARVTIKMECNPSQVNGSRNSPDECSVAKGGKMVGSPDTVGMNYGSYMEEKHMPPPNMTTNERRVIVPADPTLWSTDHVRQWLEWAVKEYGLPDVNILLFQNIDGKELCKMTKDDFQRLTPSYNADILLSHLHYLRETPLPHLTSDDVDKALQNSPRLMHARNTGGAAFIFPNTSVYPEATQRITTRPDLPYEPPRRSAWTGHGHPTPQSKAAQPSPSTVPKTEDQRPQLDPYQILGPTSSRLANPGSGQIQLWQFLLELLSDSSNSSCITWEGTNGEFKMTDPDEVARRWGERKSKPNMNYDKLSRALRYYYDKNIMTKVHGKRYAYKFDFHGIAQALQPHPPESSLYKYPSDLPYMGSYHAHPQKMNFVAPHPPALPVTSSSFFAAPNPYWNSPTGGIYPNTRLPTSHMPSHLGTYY
To be noted: protein: recombinant; tags: N-terminal GST; dsDNA, one strand shown. In short, it runs like this:
as §1

Experiment [5] addresses ELF1 (Homo sapiens, UniProt P32519 1-619). To be noted: protein: recombinant; tags: N-terminal GST; dsDNA, one strand shown. The gist of the method:
as §1

Experiment [6] deals with T5, EHF (Homo sapiens, UniProt Q9NZC4 1-300).
T5 sequence: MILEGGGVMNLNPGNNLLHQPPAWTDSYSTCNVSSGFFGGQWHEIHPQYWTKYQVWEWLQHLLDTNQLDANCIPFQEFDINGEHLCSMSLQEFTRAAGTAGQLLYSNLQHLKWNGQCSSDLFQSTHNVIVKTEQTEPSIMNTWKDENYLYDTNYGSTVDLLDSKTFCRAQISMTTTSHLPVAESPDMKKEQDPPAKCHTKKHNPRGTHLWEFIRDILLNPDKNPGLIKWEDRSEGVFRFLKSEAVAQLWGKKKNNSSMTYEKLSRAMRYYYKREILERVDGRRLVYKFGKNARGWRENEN
To be noted: protein: recombinant; tags: N-terminal GST; dsDNA, one strand shown. In short, it runs like this: as §1

The target in experiment [7] is SPI1 (Homo sapiens, UniProt P17947 1-270). To be noted: protein: recombinant; tags: N-terminal GST; dsDNA, one strand shown. In short, it runs like this:
as §1

Experiment [8] addresses SPIB (Homo sapiens, UniProt Q01892 1-262). As to conditions: protein: recombinant; tags: N-terminal GST; dsDNA, one strand shown. In short, it runs like this: as §1
Experiment [9] deals with T6, ELK3 (Homo sapiens, UniProt P41970 1-407).
T6 sequence: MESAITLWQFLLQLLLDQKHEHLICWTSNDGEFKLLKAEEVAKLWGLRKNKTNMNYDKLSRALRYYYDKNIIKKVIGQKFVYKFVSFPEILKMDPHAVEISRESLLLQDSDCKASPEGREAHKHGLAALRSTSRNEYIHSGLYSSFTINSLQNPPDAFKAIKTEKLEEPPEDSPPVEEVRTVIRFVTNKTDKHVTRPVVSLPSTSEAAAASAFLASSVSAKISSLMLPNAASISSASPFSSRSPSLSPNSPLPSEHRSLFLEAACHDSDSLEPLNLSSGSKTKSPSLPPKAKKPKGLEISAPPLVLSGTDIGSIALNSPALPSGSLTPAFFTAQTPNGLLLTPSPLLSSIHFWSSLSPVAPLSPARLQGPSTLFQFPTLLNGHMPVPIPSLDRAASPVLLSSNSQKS
As to conditions: protein: recombinant; tags: N-terminal GST; dsDNA, one strand shown. In short, it runs like this: as §1

The target of experiment [10] is T7, FEV (Homo sapiens, UniProt Q99581 1-238).
T7 sequence: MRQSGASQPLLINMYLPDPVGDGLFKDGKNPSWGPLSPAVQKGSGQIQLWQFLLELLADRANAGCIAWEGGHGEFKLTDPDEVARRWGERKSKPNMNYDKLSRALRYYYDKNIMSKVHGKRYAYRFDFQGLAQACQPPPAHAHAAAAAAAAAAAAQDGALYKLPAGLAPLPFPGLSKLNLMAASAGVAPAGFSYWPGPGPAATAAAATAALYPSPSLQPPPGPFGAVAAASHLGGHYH
To be noted: protein: recombinant; tags: N-terminal GST; dsDNA, one strand shown. The gist of the method: as §1

For experiment [11], the target named is ETV5 (Homo sapiens, UniProt P41161 1-510). To be noted: protein: recombinant; tags: N-terminal GST; dsDNA, one strand shown. In short, it runs like this:
as §1

Experiment [12] addresses HSF1 (Homo sapiens, UniProt Q00613 1-529). To be noted: protein: recombinant; tags: N-terminal GST; chain copies: 3; dsDNA, one strand shown. In short, it runs like this: as §1
The target in experiment [13] is ELF4 (Homo sapiens, UniProt Q99607 1-663). As to conditions: protein: recombinant; tags: N-terminal GST; dsDNA, one strand shown. In short, it runs like this:
as §1

The target in experiment [14] is T8, ELK4 (Homo sapiens, UniProt P28324-2 1-405).
T8 sequence: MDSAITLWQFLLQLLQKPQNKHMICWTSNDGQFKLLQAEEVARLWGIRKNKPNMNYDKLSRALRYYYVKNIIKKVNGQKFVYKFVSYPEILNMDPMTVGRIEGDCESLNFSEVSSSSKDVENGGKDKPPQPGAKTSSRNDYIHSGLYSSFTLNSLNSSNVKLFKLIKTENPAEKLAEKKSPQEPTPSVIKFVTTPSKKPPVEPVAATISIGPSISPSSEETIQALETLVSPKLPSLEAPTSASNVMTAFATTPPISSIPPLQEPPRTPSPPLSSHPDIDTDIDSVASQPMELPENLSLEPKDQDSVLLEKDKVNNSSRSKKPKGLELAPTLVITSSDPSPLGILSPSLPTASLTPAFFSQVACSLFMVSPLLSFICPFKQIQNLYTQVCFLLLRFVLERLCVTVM
As to conditions: protein: recombinant; tags: N-terminal GST; dsDNA, one strand shown. In short, it runs like this: as §1

Experiment [15] addresses T9, ETV2 (Homo sapiens, UniProt O00321 1-342).
T9 sequence: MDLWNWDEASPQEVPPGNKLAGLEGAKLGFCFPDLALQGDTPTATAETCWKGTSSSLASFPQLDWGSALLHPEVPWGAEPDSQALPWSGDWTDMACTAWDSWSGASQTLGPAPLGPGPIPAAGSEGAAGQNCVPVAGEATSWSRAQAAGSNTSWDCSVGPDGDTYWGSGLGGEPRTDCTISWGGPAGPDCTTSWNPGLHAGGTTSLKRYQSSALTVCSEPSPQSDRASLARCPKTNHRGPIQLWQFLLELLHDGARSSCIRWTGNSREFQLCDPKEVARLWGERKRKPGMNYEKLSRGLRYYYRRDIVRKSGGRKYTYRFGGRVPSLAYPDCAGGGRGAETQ
As to conditions: protein: recombinant; tags: N-terminal GST; dsDNA, one strand shown. The gist of the method:
as §1

For experiment [16], the target named is T10, ELF3 (Homo sapiens, UniProt P78545 1-371).
T10 sequence: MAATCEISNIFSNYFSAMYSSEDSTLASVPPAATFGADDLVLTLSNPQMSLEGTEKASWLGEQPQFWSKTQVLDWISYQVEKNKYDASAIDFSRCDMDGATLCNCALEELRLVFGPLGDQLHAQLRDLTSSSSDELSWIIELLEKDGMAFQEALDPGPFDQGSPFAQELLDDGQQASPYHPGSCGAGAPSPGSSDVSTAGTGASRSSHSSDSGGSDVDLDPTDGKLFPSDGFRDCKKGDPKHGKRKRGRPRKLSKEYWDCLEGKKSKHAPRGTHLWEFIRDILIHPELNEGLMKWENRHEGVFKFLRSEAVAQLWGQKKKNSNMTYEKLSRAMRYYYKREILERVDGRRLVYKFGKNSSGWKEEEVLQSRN
To be noted: protein: recombinant; tags: N-terminal GST; dsDNA, one strand shown. The gist of the method: as §1

Experiment [17] addresses CRX (Homo sapiens, UniProt O43186 1-299). To be noted: protein: recombinant; tags: N-terminal GST; dsDNA, one strand shown. The gist of the method:
as §1

Experiment [18] deals with ETV1 (Homo sapiens, UniProt P50549 1-477). As to conditions: protein: recombinant; tags: N-terminal GST; dsDNA, one strand shown. The gist of the method: as §1
Sequence of ETV1 (P50549 whole entry): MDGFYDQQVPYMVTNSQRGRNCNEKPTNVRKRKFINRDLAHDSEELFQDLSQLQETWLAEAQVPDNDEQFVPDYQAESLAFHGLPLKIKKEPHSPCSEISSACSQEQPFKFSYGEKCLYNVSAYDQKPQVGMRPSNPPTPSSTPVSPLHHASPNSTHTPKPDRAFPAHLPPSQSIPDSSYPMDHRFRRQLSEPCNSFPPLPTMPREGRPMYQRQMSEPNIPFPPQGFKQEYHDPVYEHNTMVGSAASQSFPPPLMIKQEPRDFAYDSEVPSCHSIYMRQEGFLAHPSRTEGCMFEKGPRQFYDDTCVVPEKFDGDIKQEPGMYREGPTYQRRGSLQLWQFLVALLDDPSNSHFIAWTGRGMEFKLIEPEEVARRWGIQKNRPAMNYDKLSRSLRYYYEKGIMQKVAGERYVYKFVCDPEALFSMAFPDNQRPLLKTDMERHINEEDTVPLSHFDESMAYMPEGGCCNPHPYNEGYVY

Sequence of ELF4 (Q99607 whole entry): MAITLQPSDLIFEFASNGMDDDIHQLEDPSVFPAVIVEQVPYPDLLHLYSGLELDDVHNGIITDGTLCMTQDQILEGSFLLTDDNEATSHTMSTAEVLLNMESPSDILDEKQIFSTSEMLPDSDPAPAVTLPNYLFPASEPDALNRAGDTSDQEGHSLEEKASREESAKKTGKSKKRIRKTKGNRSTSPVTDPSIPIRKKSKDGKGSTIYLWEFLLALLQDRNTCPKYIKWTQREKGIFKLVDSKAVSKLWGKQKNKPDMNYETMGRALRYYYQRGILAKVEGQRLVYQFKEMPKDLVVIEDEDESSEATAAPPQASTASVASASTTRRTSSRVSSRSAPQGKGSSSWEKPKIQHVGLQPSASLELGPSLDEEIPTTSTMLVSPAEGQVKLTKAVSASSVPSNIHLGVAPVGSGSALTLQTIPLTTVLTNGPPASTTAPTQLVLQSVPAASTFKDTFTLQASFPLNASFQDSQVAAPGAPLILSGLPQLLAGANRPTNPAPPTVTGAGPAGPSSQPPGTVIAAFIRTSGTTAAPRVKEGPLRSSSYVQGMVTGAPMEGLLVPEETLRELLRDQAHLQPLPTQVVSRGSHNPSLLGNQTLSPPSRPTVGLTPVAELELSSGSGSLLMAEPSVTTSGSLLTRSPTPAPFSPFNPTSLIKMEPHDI
Sequence of HSF1 (Q00613 whole entry): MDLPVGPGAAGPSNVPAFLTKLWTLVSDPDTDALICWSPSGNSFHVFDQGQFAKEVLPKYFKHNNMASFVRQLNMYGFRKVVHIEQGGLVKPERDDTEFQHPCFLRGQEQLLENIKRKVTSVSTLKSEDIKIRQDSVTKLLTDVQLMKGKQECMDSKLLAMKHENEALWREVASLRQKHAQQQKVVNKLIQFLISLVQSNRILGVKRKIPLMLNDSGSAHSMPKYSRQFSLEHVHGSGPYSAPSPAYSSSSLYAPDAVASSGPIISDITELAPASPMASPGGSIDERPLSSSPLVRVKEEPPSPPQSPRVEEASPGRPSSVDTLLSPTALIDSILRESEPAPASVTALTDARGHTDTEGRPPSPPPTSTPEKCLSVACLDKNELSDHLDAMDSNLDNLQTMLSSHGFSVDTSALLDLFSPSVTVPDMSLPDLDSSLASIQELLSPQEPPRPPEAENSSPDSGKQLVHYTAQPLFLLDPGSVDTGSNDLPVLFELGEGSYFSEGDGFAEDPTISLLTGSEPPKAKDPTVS
Sequence of CRX (O43186 whole entry): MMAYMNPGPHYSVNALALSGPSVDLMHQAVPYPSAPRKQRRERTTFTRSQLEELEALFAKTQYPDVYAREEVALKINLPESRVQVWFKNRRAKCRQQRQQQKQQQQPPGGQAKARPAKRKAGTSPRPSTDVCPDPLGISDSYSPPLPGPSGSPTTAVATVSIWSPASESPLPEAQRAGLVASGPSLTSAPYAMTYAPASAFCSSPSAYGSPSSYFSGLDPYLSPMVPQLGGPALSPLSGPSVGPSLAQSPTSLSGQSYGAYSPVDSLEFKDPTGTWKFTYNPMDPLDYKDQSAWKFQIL
Sequence of SPIB (Q01892 whole entry): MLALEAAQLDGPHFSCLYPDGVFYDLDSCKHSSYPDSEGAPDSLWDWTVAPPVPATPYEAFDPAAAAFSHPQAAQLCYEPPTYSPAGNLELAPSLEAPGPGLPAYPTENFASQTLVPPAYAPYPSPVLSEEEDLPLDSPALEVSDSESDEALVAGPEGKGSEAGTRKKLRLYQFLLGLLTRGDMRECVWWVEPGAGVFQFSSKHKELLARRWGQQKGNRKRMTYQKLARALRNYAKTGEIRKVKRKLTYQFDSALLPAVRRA
Sequence of ETV5 (P41161 whole entry): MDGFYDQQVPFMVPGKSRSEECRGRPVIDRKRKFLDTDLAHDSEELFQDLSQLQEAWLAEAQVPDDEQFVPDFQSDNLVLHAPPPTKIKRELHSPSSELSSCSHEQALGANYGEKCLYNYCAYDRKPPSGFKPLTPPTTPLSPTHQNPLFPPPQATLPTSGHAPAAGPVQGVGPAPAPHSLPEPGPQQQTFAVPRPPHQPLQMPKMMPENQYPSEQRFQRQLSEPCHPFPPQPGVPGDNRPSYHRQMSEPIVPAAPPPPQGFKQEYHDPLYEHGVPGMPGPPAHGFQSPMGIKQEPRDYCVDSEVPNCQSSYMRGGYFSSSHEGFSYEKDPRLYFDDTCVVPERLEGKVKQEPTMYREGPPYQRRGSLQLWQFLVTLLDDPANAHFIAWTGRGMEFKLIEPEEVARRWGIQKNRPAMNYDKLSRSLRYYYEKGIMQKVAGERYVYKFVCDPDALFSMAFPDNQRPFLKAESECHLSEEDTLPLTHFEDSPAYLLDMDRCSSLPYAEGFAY
Sequence of ELF1 (P32519 whole entry): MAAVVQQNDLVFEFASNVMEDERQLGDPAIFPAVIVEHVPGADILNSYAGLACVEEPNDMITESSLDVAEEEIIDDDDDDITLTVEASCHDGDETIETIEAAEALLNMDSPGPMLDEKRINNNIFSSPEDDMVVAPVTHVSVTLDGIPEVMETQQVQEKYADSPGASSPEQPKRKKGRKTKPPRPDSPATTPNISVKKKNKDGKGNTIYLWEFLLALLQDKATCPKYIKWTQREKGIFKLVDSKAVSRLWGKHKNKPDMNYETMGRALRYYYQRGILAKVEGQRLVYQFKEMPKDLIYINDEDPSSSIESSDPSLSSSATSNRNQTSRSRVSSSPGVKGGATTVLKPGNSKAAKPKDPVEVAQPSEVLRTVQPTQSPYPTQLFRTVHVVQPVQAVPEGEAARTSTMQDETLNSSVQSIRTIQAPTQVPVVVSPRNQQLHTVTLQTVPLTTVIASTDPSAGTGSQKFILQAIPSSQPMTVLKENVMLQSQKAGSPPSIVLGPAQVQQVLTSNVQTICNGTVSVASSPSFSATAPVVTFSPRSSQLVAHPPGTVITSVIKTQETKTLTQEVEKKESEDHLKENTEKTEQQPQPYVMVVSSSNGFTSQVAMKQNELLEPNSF

Turning to TCAAAG, the binding signal in experiment [1] was 1.08 fold enrichment (6-mer frequency, TF over GST control); in experiment [2], 1.01 fold enrichment (6-mer frequency, TF over GST control); in [3] it was 1.13 fold enrichment (6-mer frequency, TF over GST control); in [4], 1.09 fold enrichment (6-mer frequency, TF over GST control); in experiment [5], 1.19 fold enrichment (6-mer frequency, TF over GST control); in experiment [6], 1.02 fold enrichment (6-mer frequency, TF over GST control). The binding signal in [7] is 1.1 fold enrichment (6-mer frequency, TF over GST control); in experiment [8] it was 1.11 fold enrichment (6-mer frequency, TF over GST control); in experiment [9], 1.15 fold enrichment (6-mer frequency, TF over GST control); in [10] it was 1.1 fold enrichment (6-mer frequency, TF over GST control); in [11], 1.08 fold enrichment (6-mer frequency, TF over GST control); in [12], 1.17 fold enrichment (6-mer frequency, TF over GST control). Moreover, the binding signal in experiment [13] was 1.14 fold enrichment (6-mer frequency, TF over GST control); in [14] it was 1.21 fold enrichment (6-mer frequency, TF over GST control); in experiment [15], 1.03 fold enrichment (6-mer frequency, TF over GST control); in experiment [16] it was 1.16 fold enrichment (6-mer frequency, TF over GST control); in experiment [17], 1.32 fold enrichment (6-mer frequency, TF over GST control); in experiment [18] it was 1.13 fold enrichment (6-mer frequency, TF over GST control).
